Experimental data: PubChem BioAssay (NCATS)
Where “and” joins values, the source holds several entries; their conditions need not be identical. Equal entries are not always repeated. Inconclusive results are not listed. Calls of active or inactive are those of the source. The call rests on the fitted dose curve; in most records, active means well fitted curve in the direction sought with a large enough effect; inconclusive means small, poorly fitted or top-dose-only effect, or another doubt; inactive means no such curve, though single readings can be large; an effect the other way counts as inactive or inconclusive.

Legend:
HEK293 = test: Cytotoxic Profiling of Annotated Libraries Using Quantitative High-Throughput Screening (AID 1296008); settings: Five cell lines viability, CellTiter-Glo ATP luminescence, 48-72 h; max response: hits give low values; further: nearly all actives have a fitted effect of over 60% in size
Method in brief: (§1)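 Cells exposed to compounds for 48 or 72 hr at 37 degrees Celsius. Viability read as ATP-coupled luminescence with CellTiter-Glo after 10 min at room temperature.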

HaCat [1] = test: as above; settings: Five cell lines viability, CellTiter-Glo ATP luminescence, 48-72 h; max response: hits give low values
Method in brief: as §1

NIH3T3 = test: as above; settings: Five cell lines viability, CellTiter-Glo ATP luminescence, 48-72 h; max response: hits give low values
Method in brief: as §1

MCC-26 = test: qHTS assay to identify novel small-molecules to repurpose for Merkel cell carcinoma treatment (AID 1296009); settings: MCC and control cell lines, CellTiter-Glo viability, 72 h; series mostly up to 46 µM; further: nearly all actives have a fitted effect of over 60% in size
Method in brief: (§2)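 CellTiter-Glo luminescence after 72 hr compound exposure at 37 degree celsius gave cell viability. Libraries NPC and MIPE were run as 8- and 11-point dose responses; RLUs normalized to DMSO (negative) and no-cell (cytotoxicity) controls.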

MKL-1 = test: as above; settings: MCC and control cell lines, CellTiter-Glo viability, 72 h; series mostly up to 46 µM
Method in brief: as §2

UISO = test: as above; settings: MCC and control cell lines, CellTiter-Glo viability, 72 h; series mostly up to 46 µM
Method in brief: as §2

C33A = test: Primary qHTS to identify gynecologic anti-cancer compounds using libraries of approved drugs and bioactive compounds (AID 1345084); settings: Gynecologic cancer cell panel viability, ATPlite luminescence, 48 h; series mostly up to 57.5 µM; further: nearly all actives have a fitted effect of over 55% in size
Method in brief: (§3)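 Five-concentration response, 48 h; readout is ATP-driven luciferase luminescence.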

Es-2 = test: as above; settings: Gynecologic cancer cell panel viability, ATPlite luminescence, 48 h; series mostly up to 57.5 µM
Method in brief: as §3

JEG-3 = test: as above; settings: Gynecologic cancer cell panel viability, ATPlite luminescence, 48 h; series mostly up to 57.5 µM
Method in brief: as §3

MCC-13 = test: qHTS assay to identify novel small-molecules to repurpose for Merkel cell carcinoma treatment (AID 1296009); settings: MCC and control cell lines, CellTiter-Glo viability, 72 h; series mostly up to 46 µM; further: nearly all actives have a fitted effect of over 60% in size
Method in brief: as §2

MKL-2 = test: as above; settings: MCC and control cell lines, CellTiter-Glo viability, 72 h; series mostly up to 46 µM
Method in brief: as §2

CAOV3 = test: Primary qHTS to identify gynecologic anti-cancer compounds using libraries of approved drugs and bioactive compounds (AID 1345084); settings: Gynecologic cancer cell panel viability, ATPlite luminescence, 48 h; series mostly up to 57.5 µM; further: nearly all actives have a fitted effect of over 55% in size
Method in brief: as §3

CASKI = test: as above; settings: Gynecologic cancer cell panel viability, ATPlite luminescence, 48 h; series mostly up to 57.5 µM
Method in brief: as §3

HeLa = test: as above; settings: Gynecologic cancer cell panel viability, ATPlite luminescence, 48 h; series mostly up to 57.5 µM
Method in brief: as §3

KB-3-1 = test: Cytotoxic Profiling of Annotated Libraries Using Quantitative High-Throughput Screening (AID 1296008); settings: Five cell lines viability, CellTiter-Glo ATP luminescence, 48-72 h; max response: hits give low values; further: nearly all actives have a fitted effect of over 60% in size
Method in brief: as §1

WaGa = test: qHTS assay to identify novel small-molecules to repurpose for Merkel cell carcinoma treatment (AID 1296009); settings: MCC and control cell lines, CellTiter-Glo viability, 72 h; series mostly up to 46 µM; further: nearly all actives have a fitted effect of over 60% in size
Method in brief: as §2

Hek293T = test: Primary qHTS to identify gynecologic anti-cancer compounds using libraries of approved drugs and bioactive compounds (AID 1345084); settings: Gynecologic cancer cell panel viability, ATPlite luminescence, 48 h, control line for the selectivity index; series mostly up to 57.5 µM; further: nearly all actives have a fitted effect of over 55% in size
Method in brief: as §3

HACAT [2] = test: qHTS assay to identify novel small-molecules to repurpose for Merkel cell carcinoma treatment (AID 1296009); settings: MCC and control cell lines, CellTiter-Glo viability, 72 h; series mostly up to 44.8 µM; further: nearly all actives have a fitted effect of over 60% in size
Method in brief: as §2
On the % scale 0 is the no-effect control and ±100 the full control effect; potency means the concentration at half of the fitted maximal effect.

Nc1cccc(-c2cc3c(Oc4cccc(O)c4)ncnc3[nH]2)c1
inactive: Potency (MKL-1) | Potency (UISO) | Potency (C33A) | Potency (Es-2) | Potency (JEG-3)
active: Potency (HEK293) 20.9 µM and 18.4 µM | Potency (HaCat [1]) 2.96 µM | Potency (NIH3T3) 3.72 µM and 4.61 µM | Potency (MCC-26) 18700 nM

CC(C)c1noc(N2CCC(COc3ccc(-c4ccc(S(C)(=O)=O)cc4)nc3)CC2)n1
inactive: max response (HaCat [1]) -15.4% and 4.61% | max response (NIH3T3) -1.13% and 3.22% | Potency (MCC-13) | Potency (MCC-26) | Potency (MKL-1) | Potency (MKL-2) | Potency (C33A) | Potency (CAOV3) | Potency (CASKI) | Potency (Es-2) | Potency (HeLa) | Potency (JEG-3)
active: Potency (HEK293) 7.43 µM and 8.2 µM

CN1CCN(c2ccc3nc(-c4c(N)c5c(F)cccc5[nH]c4=O)[nH]c3c2)CC1
active: Potency (HEK293) 1.66 µM | Potency (KB-3-1) 16600 nM | Potency (NIH3T3) 1.32 µM | Potency (MKL-1) 8330 nM

CCC1=C[C@@H]2CN(C1)Cc1c([nH]c3ccccc13)[C@@](C(=O)OC)(c1cc3c(cc1OC)N(C)[C@@H]1[C@@](O)(C(=O)OC)[C@H](OC(C)=O)[C@]4(CC)C=CCN5CC[C@]31[C@@H]54)C2
inactive: max response (HaCat [1]) -8.6%
active: Potency (HEK293) 0.0235 µM | Potency (KB-3-1) 16.6 nM | Potency (MKL-1) 11.8 nM

CCCCOc1c(C(=O)c2c(F)cc(C)cc2F)cnc2n[nH]cc12
active: Potency (HEK293) 14.8 µM and 2.59 µM | Potency (NIH3T3) 16.6 µM | Potency (HeLa) 8910 nM
inactive: outcome (KB-3-1) | Potency (MCC-13) | Potency (MCC-26) | Potency (MKL-1) | Potency (MKL-2) | Potency (WaGa) | Potency (C33A) | Potency (CAOV3) | Potency (CASKI) | Potency (JEG-3)

NC(=O)c1cccc2cn(-c3ccc([C@@H]4CCCNC4)cc3)nc12
active: Potency (HEK293) 6.51 µM | Potency (MKL-1) 18700 nM | Potency (WaGa) 10500 nM
inactive: max response (KB-3-1) -3.07% and -13.7% | max response (NIH3T3) -38.6% and -0.532% | Potency (MCC-13) | Potency (C33A) | Potency (CASKI) | Potency (HeLa) | Potency (Hek293T) | Potency (JEG-3)

CC(C)C[C@H](NC(=O)CNC(=O)c1cc(Cl)ccc1Cl)B(O)O
active: Potency (HEK293) 1.18 µM | Potency (HaCat [1]) 3.72 µM | Potency (NIH3T3) 0.662 µM | Potency (MKL-1) 743 nM | Potency (MKL-2) 264 nM | Potency (UISO) 590 nM | Potency (WaGa) 296 nM

Cc1cccc(C=NNc2cc(N3CCOCC3)nc(OCCc3ccccn3)n2)c1
inactive: max response (HaCat [1]) -6.14% | Potency (MCC-13) | Potency (MCC-26) | Potency (WaGa)
active: Potency (HEK293) 5.9 µM | Potency (MKL-1) 20900 nM | Potency (MKL-2) 16600 nM

COC(=O)C[C@](O)(CCCC(C)(C)O)C(=O)O[C@@H]1C(OC)=C[C@]23CCCN2CCc2cc4c(cc2[C@H]13)OCO4
inactive: max response (HEK293) -7.61% | outcome (HaCat [1]) | max response (NIH3T3) 2.2% | Potency (HACAT [2]) | Potency (MCC-13) | Potency (MCC-26) | Potency (MKL-1) | Potency (MKL-2) | Potency (UISO) | Potency (WaGa)

O=c1[nH]nc(Sc2ncc([N+](=O)[O-])s2)n1-c1ccc2c(c1)OCCO2
active: Potency (HEK293) 9.35 µM | Potency (HaCat [1]) 18.7 µM | Potency (NIH3T3) 8.33 µM | Potency (MCC-13) 11800 nM | Potency (MCC-26) 10500 nM | Potency (MKL-1) 3720 nM | Potency (MKL-2) 5260 nM | Potency (UISO) 7430 nM | Potency (WaGa) 5260 nM

CCN1CCN(CC(=O)Nc2ccc(-c3cccc4c(=O)cc(N5CCOCC5)oc34)c3sc4ccccc4c23)CC1
active: Potency (HEK293) 1.18 µM | Potency (HaCat [1]) 0.935 µM | Potency (NIH3T3) 1.05 µM

Cc1[nH]c2ccccc2c1CCNCc1ccc(C=CC(=O)NO)cc1
active: Potency (HEK293) 0.418 µM | Potency (KB-3-1) 148 nM | Potency (NIH3T3) 0.743 µM | Potency (MCC-13) 833 nM | Potency (MCC-26) 935 nM | Potency (MKL-1) 332 nM | Potency (MKL-2) 46.9 nM | Potency (UISO) 526 nM | Potency (WaGa) 59 nM

Cc1ccc(-c2ncn(-c3ccc(Nc4nccc(-c5cccc(N6CCOCC6)c5)n4)cc3)n2)cn1
active: Potency (HEK293) 0.332 µM | Potency (HaCat [1]) 0.418 µM | Potency (KB-3-1) 209 nM | Potency (MCC-13) 526 nM | Potency (MCC-26) 264 nM | Potency (MKL-1) 235 nM | Potency (MKL-2) 52.6 nM

Nc1ccccc1NC(=O)c1ccc(CNC(=O)OCc2cccnc2)cc1
inactive: Potency (CAOV3) | Potency (CASKI)
active: Potency (HEK293) 7.43 µM and 6.51 µM | Potency (HaCat [1]) 13.2 µM and 5.17 µM | Potency (KB-3-1) 9.35 µM and 7.31 µM | Potency (MKL-1) 2350 nM | Potency (MKL-2) 296 nM | Potency (UISO) 2350 nM | Potency (WaGa) 296 nM | Potency (C33A) 17800 nM | Potency (Es-2) 11200 nM | Potency (HeLa) 10000 nM | Potency (JEG-3) 15800 nM
